Source: PubChem BioAssay
An excerpt weighted towards active compounds, which were near 4.7% of everything screened.
tim10-1 inh – growth inhibitors of tim10-1 mutant yeast, primary screen, luminescence, uHTS; actives 2.2% (n = 330,000); S. cerevisiae tim10-1 ts strain growth, BacTiter-Glo, 24 h; inhibition, % at 20 µM;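 active means inhibition of at least 40%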;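 further: mutant grown at 25 °C; 0% = DMSO wells with yeast and 100% = wells holding no yeast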
PfHsp90 set2 – growth inhibition of PfHsp90-expressing yeast, primary screen, antimalarial PfHsp90 inhibitor project, S. cerevisiae, BacTiter-Glo luminescence, single point, set 2; BacTiter-Glo ATP, 48 h; yeast lacking PDR1 and PDR3 efflux regulators; inhibition, % at 9.4 µM; actives 0.32% (n = 310,000);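 active means every replicate shows inhibition above about 80%, whatever the replicate mean, limit read from the data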;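 further: 0% = DMSO neutral controls and 100% = 20 µM radicicol positive controls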
SKKanGAS inh – S. pyogenes SKKanGAS growth inhibitors in kanamycin, primary screen, streptokinase expression inhibitor project, SKKanGAS strain, BacTiter-Glo luminescence; inhibition, % at 7.5 µM; actives 1.3% (n = 300,000); 6 h; AID 1662, 2009;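 active means mean replicate score, as percent of positive control median, at least 50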;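 further: strain carries kanamycin resistance gene driven by streptokinase promoter and grows in 40 µg/ml kanamycin; loss of luminescence reflects streptokinase promoter inhibition or plain growth inhibition; 0% = median of DMSO wells and 100% = positive control at its reference dose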
TIM10 inh – growth inhibitors of isogenic TIM10 control yeast, primary screen, counter-screen for tim10-1 yeast inhibitor project, luminescence, uHTS; AID 463195, 2010; actives 1.4% (n = 330,000); inhibition, % at 10 µM; S. cerevisiae TIM10 strain growth, BacTiter-Glo luminescence, 24 h;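 active means inhibition of 40% or more at the single tested concentration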;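 further: wild-type TIM10 isogenic control strain grown at permissive 25 °C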
EBI2 block – EBI2 receptor antagonists, beta-arrestin recruitment, primary screen, cell-based, luminescence, 7a,25-OHC stimulation, uHTS; G-protein coupled receptor 183 (Homo sapiens), P32249; 7a,25-OHC stimulated; inhibition, % at 5 µM; actives 0.81% (n = 360,000); in the data active means inhibition above about 38%;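 further: enzyme fragment complementation signal reports receptor beta-arrestin coupling in cells; 0% = agonist plus DMSO wells and 100% = wells without agonist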
Target sequence (P32249 whole entry, looked up, the tested form may be a part): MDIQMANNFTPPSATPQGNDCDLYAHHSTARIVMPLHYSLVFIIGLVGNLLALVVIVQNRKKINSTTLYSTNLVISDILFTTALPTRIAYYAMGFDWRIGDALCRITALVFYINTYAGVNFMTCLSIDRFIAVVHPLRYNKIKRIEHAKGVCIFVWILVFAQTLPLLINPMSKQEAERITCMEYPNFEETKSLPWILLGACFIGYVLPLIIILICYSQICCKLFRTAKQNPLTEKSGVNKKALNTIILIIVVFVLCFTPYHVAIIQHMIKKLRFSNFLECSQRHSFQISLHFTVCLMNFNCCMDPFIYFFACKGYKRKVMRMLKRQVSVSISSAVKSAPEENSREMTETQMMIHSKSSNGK
tim23-1 inh – growth inhibitors of tim23-1 mutant yeast, primary screen, luminescence, uHTS; actives 1.3% (n = 330,000); inhibition, % at 20 µM; S. cerevisiae tim23-1 growth, BacTiter-Glo luminescence, 24 h;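 active means growth inhibition of the mutant yeast at or above 50%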;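 further: temperature-sensitive mutant grown at 25 °C; plate controls were DMSO-treated mutant yeast for no effect and medium wells lacking yeast for full effect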
tim23-1 conf – tim23-1 mutant yeast growth inhibitors, confirmation, luminescence, single concentration; shares compounds with tim23-1 inh; S. cerevisiae tim23-1 growth, BacTiter-Glo luminescence, 24 h; inhibition, % at 20 µM; actives 83% (n = 4,400);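 active means inhibition above about 39% in either of two replicate wells at 20 µM, limit read from the data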;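 further: temperature-sensitive tim23-1 mutant grown at 25 °C; 0% = DMSO wells with yeast and 100% = medium wells without yeast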
* = called active by the depositor; ? = inconclusive; · = not tested or not shown.

SMILES	tim10-1 inh	PfHsp90 set2	SKKanGAS inh	TIM10 inh	EBI2 block	tim23-1 inh	tim23-1 conf
O=C(c1cc(COc2ccc(F)cc2Cl)on1)N1CCCCC1c1cccnc1 (stereo not drawn)	39	21	-1	26	-1	43	·
CCN(CC)c1ccc(NC(=S)NC(=O)C2CCC2)cc1	39	2	-7	29	3	58*	32
O=C(NC(=S)Nc1ccccc1N1CCOCC1)c1ccc(Br)cc1	33	-19	-22	29	24	55*	54*
CCc1nc2ccccc2n1CCc1ccccc1	18	-12	0	4	-7	8	·
C[C@@H]1CN([C@H](C)CO)C(=O)c2c(c3ccccc3n2C)-c2ccccc2CO[C@H]1CN(C)C(=O)Nc1ccccc1	·	·	·	·	2	·	·
O=CN(/C=C1\Sc2ccccc2C1=O)Cc1ccccc1	31	-10	1	23	-8	68*	66*
Cc1c(C(=O)OCC(=O)N2CCC(C)CC2)oc2ccccc12	21	·	2	35	-1	54*	58*
CC(C)CC(=O)NC(c1cccs1)c1ccc2cccnc2c1O (stereo not drawn)	33	104*	?	-43	20	52*	65*
COc1ccc(NC(=O)CCN2C(=O)NC3(CCCC3)C2=O)cc1Cl	5	0	·	12	0	4	·
CCOC(=O)C1CCCN(C2=C(NS(=O)(=O)c3ccc(Br)cc3)C(=O)c3ccccc3C2=O)C1 (stereo not drawn)	34	3	22	15	-5	36	·
O=C1c2ccccc2C(=O)N1c1ccc(Cl)cn1	19	-13	-8	-2	-8	23	·
CC(C)NC(=S)N/N=C/c1c[nH]c2ccccc12	36	-38	-11	32	-12	56*	40*
O=Cc1cn(CCOc2ccccc2F)c2ccccc12	14	5	8	5	14	51*	38*
CCOC(=O)c1ccc(NC(=O)/C=C/c2cccs2)cc1	9	14	-4	19	14	61*	52*
CCC(=O)NC(c1ccc(C)cc1)c1cc(Cl)c2cccnc2c1O (stereo not drawn)	27	71	·	-34	32	54*	58*
O=C1NC(=O)/C(=C/c2ccc(-c3cc(C(=O)O)ccc3Cl)o2)S1	9	-7	34	-1	-6	8	·
CCOc1ccccc1N(CC(=O)NCCc1ccccc1)C(=O)CCC(=O)Nc1ccccn1	9	1	-6	3	-5	10	·
Clc1cncc(Cl)c1N/N=C/c1ccncc1	0	2	-3	18	5	54*	25
CNC(=O)c1c(C)nc(SCC(=O)NCc2ccc(OC)cc2)c(C#N)c1-c1ccco1	7	5	-7	7	-9	3	·
O=C(COC(=O)c1ccc(O)cc1O)c1ccc(Cl)cc1	-14	-14	17	-24	1	63*	43*
COC(=O)[C@@H](Cc1c[nH]c2ccccc12)NC(=O)c1cc(=O)[nH]c2ccccc12	17	2	4	9	-6	27	·
COc1ccc(Cl)cc1NC(=O)NNC(=O)C(=O)Nc1ccc(F)cc1	·	·	·	·	-8	·	·
COc1ccc(N(CC(=O)NCc2cccs2)S(=O)(=O)c2ccc(C(C)=O)cc2)cc1	·	·	·	·	-6	·	·
COc1ccc(OC)c2c1sc(=NC(=O)C(C)C)n2C	31	8	3	24	0	53*	47*
Cc1cnc(NC(=O)c2sc(Nc3ccccc3)nc2N)o1	-2	8	11	36	6	53*	55*
Cc1ccc(CONC(=O)c2cccc(C)c2)cc1	-3	-3	·	-3	10	8	·
O=C1OC(c2ccccc2)=N/C1=C\C=C\c1ccco1	32	5	-24	31	-8	82*	81*
